Some test systems named below: NCI-H23 lung; NCI-H226 lung; NCI-H322M lung; HOP-62 NSCLC; NCI-H460 lung; HOP-92 NSCLC; NCI-H522 lung; A549/ATCC NSCLC; 786-0 renal; COLO 205 colon.
Common to all, as to assay: NCI-60 one-dose screen, 48 h (100 = growth as untreated, 0 = no growth, -100 = all killed)
Common to all, as to details: 10 µM unless noted

About 83,000 compounds went through this panel and 20% of them were active in at least one assay; those are over-represented in the sample as a whole.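 Activity criterion: percent growth below 10, measured after cells in 96-well plates were exposed to a single compound concentration for 48 hours.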 Values without a mark were called inactive. Active and inactive are the calls of the source.

As for `Cc1ccc(C(Cc2ccccc2)NCCO)cc1` (stereo not given), the growth with NCI-H23 lung is 101%; with NCI-H226 lung, 97.2%; with NCI-H322M lung, 96.4%; in the assay with HOP-62 NSCLC, 80.3%; with NCI-H460 lung, 105%; in the assay on HOP-92 NSCLC it was 74.8%. In addition, the growth was 52.3% in the assay with NCI-H522 lung, 69.2% with A549/ATCC NSCLC, 80.8% in the assay with 786-0 renal and 82.1% in the assay on COLO 205 colon.
Consider `CCCCN1CCCC[C@@H]1C(=O)N[C@H](C(=O)N(C)[C@H](CCc1nc(C(=O)N[C@@H](Cc2ccccc2)C[C@H](C)C(=O)OC)cs1)C(C)C)[C@@H](C)CC`, for which the growth is 62.6% in the assay with NCI-H23 lung; 84% in the assay on NCI-H226 lung; 71.1% in the assay on NCI-H322M lung; 56.9% in the assay on HOP-62 NSCLC; 57.5% with NCI-H460 lung; 22.2% in the assay with HOP-92 NSCLC. For the same compound, the growth with NCI-H522 lung is 25.1%; in the assay with A549/ATCC NSCLC, 58.8%; with 786-0 renal, 66.8%; in the assay with COLO 205 colon, 22.3%.
Take `CC(C)(C)C(=O)OCOP(=O)(NCc1ccccc1)C1CCCN(O)C1=O` (stereo not given): the growth is 49.1% with NCI-H23 lung; 32.4% with NCI-H226 lung; 27.8% in the assay on NCI-H322M lung; 23.4% in the assay on HOP-62 NSCLC; 7.07% (active) in the assay with NCI-H460 lung; 34% in the assay on HOP-92 NSCLC. Besides, the growth in the assay with NCI-H522 lung is 8.18% (active); in the assay with A549/ATCC NSCLC, 29.9%; in the assay with 786-0 renal it was 23.9%; with COLO 205 colon it was 45.7%.
`ClCCN(CCCl)c1ccc(-n2cnc3c(Cl)ncnc32)cc1`: the growth was -69% (active) with NCI-H23 lung; 97.5% in the assay with NCI-H226 lung; 58.7% in the assay on NCI-H322M lung; 87% with HOP-62 NSCLC; 47.8% in the assay with NCI-H460 lung; -1.92% (active) with HOP-92 NSCLC. In addition, the growth with NCI-H522 lung is -76.9% (active); in the assay on A549/ATCC NSCLC, 85.2%; in the assay on 786-0 renal, 106%; in the assay on COLO 205 colon, 65.8%.
As to `COC(=O)CCC1=C(C)c2cc3[n-]c(cc4nc(cc5[n-]c(cc1n2)c(CCC(=O)OC)c5C)C=C4C)cc3C.[Cd+2]`, the growth in the assay with NCI-H23 lung was 19.1%; in the assay on NCI-H226 lung it was 19.8%; with NCI-H322M lung, 95.5%; in the assay with HOP-62 NSCLC it was 65.7%; in the assay on NCI-H460 lung, -27.3% (active); with HOP-92 NSCLC it was 3.42% (active). For the same compound, the growth in the assay with NCI-H522 lung was -70.1% (active); in the assay with A549/ATCC NSCLC it was 56.1%; with 786-0 renal, 75.2%; in the assay with COLO 205 colon, 22.4%.
On to `N#CCCNc1ccccc1`, for which the growth is 110% in the assay with NCI-H23 lung; 106% with NCI-H226 lung; 110% in the assay on NCI-H322M lung; 116% in the assay on HOP-62 NSCLC; 111% in the assay on NCI-H460 lung; 94.9% in the assay on HOP-92 NSCLC. In addition, the growth with NCI-H522 lung was 92.8%; in the assay with A549/ATCC NSCLC, 113%; in the assay on 786-0 renal, 120%; in the assay with COLO 205 colon it was 118%.
`C=C1C(=O)O[C@H]2[C@H]1CC/C(COC(=O)C(=O)c1cn(Cc3ccccc3)c3ccccc13)=C\CC[C@@]1(C)O[C@@H]21`: the growth with NCI-H23 lung was -51.7% (active); in the assay on NCI-H226 lung, -70.3% (active); with NCI-H322M lung it was -25.6% (active); with HOP-62 NSCLC, 2.07% (active); in the assay with NCI-H460 lung it was -11.4% (active); with HOP-92 NSCLC, -46.7% (active). In addition, the growth with NCI-H522 lung was -69% (active); with A549/ATCC NSCLC it was -42.7% (active); in the assay with 786-0 renal it was -75.3% (active); in the assay on COLO 205 colon it was -52.4% (active).
With `CC(=O)[C@H]1CC[C@H]2[C@@H]3CC[C@H]4C[C@H](N)CC[C@]4(C)[C@H]3CC[C@]12C`, the growth in the assay with NCI-H23 lung is 86.7%; in the assay on NCI-H226 lung, 95.7%; with NCI-H322M lung it was 107%; in the assay with HOP-62 NSCLC it was 77.1%; with NCI-H460 lung, 79.9%; with HOP-92 NSCLC, 7.56% (active). Also, the growth in the assay on NCI-H522 lung is 77.3%; with A549/ATCC NSCLC it was 66.4%; with 786-0 renal, 60.7%; in the assay on COLO 205 colon, 49.3%.
Consider `O=C1C2CC=CCC2C(=O)N1SC(Cl)(Cl)Cl` (stereo not given), for which the growth was 96.7% in the assay with NCI-H23 lung; 106% in the assay on NCI-H226 lung; 125% with NCI-H322M lung; 95.9% in the assay with HOP-62 NSCLC; 103% in the assay on NCI-H460 lung; 64.7% in the assay with HOP-92 NSCLC. For the same compound, the growth with NCI-H522 lung was -57.1% (active); with A549/ATCC NSCLC, 108%; in the assay on 786-0 renal it was 97.7%; in the assay on COLO 205 colon, 87.5%.
For `COc1cc(C=Nc2cc(Cl)cc(Cl)c2)ccc1N(CCCl)CCCl`, the growth in the assay on NCI-H23 lung was 80.1%; with NCI-H226 lung it was 76.4%; with NCI-H322M lung it was 92.8%; in the assay with HOP-62 NSCLC, 95.7%; in the assay with NCI-H460 lung it was 13.7%; with HOP-92 NSCLC, 77.3%. The growth with NCI-H522 lung was -84.3% (active); in the assay on A549/ATCC NSCLC, 91.9%; with 786-0 renal, 107%; with COLO 205 colon, 76.9%.
In the case of `CN[C@@]1(c2ccccc2Cl)CCCC[C@@H]1NCC1CCCO1` (stereo not given in full), the growth in the assay on NCI-H23 lung was 97.4%; with NCI-H226 lung, 97.8%; in the assay on NCI-H322M lung, 94.1%; in the assay with HOP-62 NSCLC, 97.4%; in the assay with NCI-H460 lung, 110%; with HOP-92 NSCLC, 92%. In addition, the growth is 91.3% in the assay with NCI-H522 lung, 98% in the assay on A549/ATCC NSCLC, 97.7% in the assay with 786-0 renal and 109% in the assay on COLO 205 colon.
`O=C1OCCC1Br` (stereo not given): the growth in the assay with NCI-H23 lung was 103%; in the assay on NCI-H226 lung, 103%; in the assay with NCI-H322M lung, 97.7%; with HOP-62 NSCLC it was 105%; with NCI-H460 lung it was 105%; in the assay on HOP-92 NSCLC, 85.6%. For the same compound, the growth in the assay on NCI-H522 lung is 83.9%; in the assay with A549/ATCC NSCLC it was 99.8%; in the assay on 786-0 renal it was 106%; in the assay on COLO 205 colon it was 120%.

For the origin of these results see PubChem BioAssay (NCI).
